Measurements taken from PubChem BioAssay (NCATS).
Records with an inconclusive call do not appear. Where a call stands in place of a potency, no number is given. Activity calls are given as the source filed them. Calls come from the whole dose curve; as a rule, active = well fitted inhibition curve with a large enough effect; inconclusive = small, poorly fitted or top-dose-only effect; inactive = flat fitted curve, though single readings scatter.

assay: qHTS to identify inhibitors of the type 1 interferon - major histocompatibility complex class I in skeletal muscle: primary screen against the NCATS LOPAC collection (AID 1347405); settings: iHSKM muscle cells, IFN-b-induced MHC-I HiBiT luminescence, 24 h; series mostly up to 45.9 µM;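 note: lytic HiBiT luminescence reporting HLA-B protein level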
How it was run: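 CRISPR-engineered immortalized human myoblasts (C25cl48) with HiBiT fused to endogenous HLA-B*08:01, stimulated with 4 ng/ml IFN-beta. LOPAC compounds tested as a 7-point 1:4.3 titration (top 46 uM final), 24 h at 37 C; lytic HiBiT luminescence read.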
Potency is the fitted concentration of half-maximal effect.

SMILES	Potency
CCN(CC)CCCN(c1ccccc1)C1Cc2ccccc2C1	inactive
CCN(CC)CC(=O)Nc1c(C)cccc1C	inactive
C[N+](C)(C)CCOC(=O)CCC(=O)OCC[N+](C)(C)C	inactive
CCO/C([O-])=N/c1c[n+](N2CCOCC2)no1	inactive
CCc1c(C)[nH]c2c1C(=O)C(CN1CCOCC1)CC2 (stereo not given)	inactive
Cc1nc2sccn2c(=O)c1CCN1CCC(=C(c2ccc(F)cc2)c2ccc(F)cc2)CC1	inactive
CCCN1C[C@H](CSC)C[C@@H]2c3cccc4[nH]cc(c34)C[C@H]21	inactive
CCn1ccnc1CC1COc2ccccc2O1 (stereo not given)	inactive
CC(C)COCC(CN(Cc1ccccc1)c1ccccc1)N1CCCC1 (stereo not given)	inactive
NC(=O)c1ncn([C@@H]2O[C@H](CO)[C@@H](O)[C@H]2O)c1O	inactive
COc1ccc([C@@H]2Sc3ccccc3N(CCN(C)C)C(=O)[C@@H]2OC(C)=O)cc1	inactive
CC(=O)[C@]1(O)Cc2c(O)c3c(c(O)c2[C@@H](O[C@H]2C[C@H](N)[C@H](O)[C@H](C)O2)C1)C(=O)c1ccccc1C3=O	1 µM (active)
C[C@]12CCC(=O)C=C1CC[C@@H]1[C@@H]2CC[C@@]2(C)[C@H]1CC[C@]2(O)C(=O)CO	inactive
CCN1CCc2nc(N)oc2CC1	inactive
CN/C(=C\[N+](=O)[O-])NCCSCc1ccc(CN(C)C)o1	inactive
COc1ccc(CCN(C)CCCC(C#N)(c2cc(OC)c(OC)c(OC)c2)C(C)C)cc1OC (stereo not given)	inactive
CNCCCN1c2ccccc2CCc2ccccc21	inactive
CNCCC(Oc1ccccc1OC)c1ccccc1 (stereo not given)	inactive

SMILES	Potency
O=C(CCNNC(=O)c1ccncc1)NCc1ccccc1	inactive
C[N+](C)(C)CCOC(N)=O	inactive
c1cnc(N2CCN(Cc3ccc4c(c3)OCO4)CC2)nc1	inactive
CN(C)CCCN1c2ccccc2Sc2ccccc21	inactive
O=C1CC2(CCCC2)CC(=O)N1CCCCN1CCN(c2ncccn2)CC1	inactive
C(=C\c1ccccc1)/CN1CCN(C(c2ccccc2)c2ccccc2)CC1	inactive
NC(Cc1ccc(Cl)cc1)C(=O)O (stereo not given)	inactive
NC(=O)c1cn(Cc2c(F)cccc2F)nn1	inactive
CCCN(CCC)C(=O)C(CCC(=O)O)NC(=O)c1ccccc1 (stereo not given)	inactive
CC(N=C(NC#N)Nc1ccncc1)C(C)(C)C (stereo not given)	inactive
CC(=O)OCC1=C(C(=O)O)N2C(=O)[C@@H](NC(=O)Cc3cccs3)[C@H]2SC1	inactive
CSc1ccc(C(=O)c2[nH]c(=O)[nH]c2C)cc1	inactive
COC(=O)[C@@H](N)Cc1ccc(O)c(O)c1	inactive
c1cc(CN2CCCCC2)cc(OCCCNc2nc3ccccc3s2)c1	inactive
Cc1cccc(C)c1NC(=O)C(C)N (stereo not given)	inactive
NCCCNCCSP(=O)(O)O	inactive
Cc1scc2c1N(C(=O)CN1CCN(C)CC1)c1ccccc1NC2=O	inactive

assay: qHTS to identify inhibitors of the type 1 interferon - major histocompatibility complex class I in skeletal muscle: primary screen against the NCATS Pharmaceutical Collection (AID 1347407); settings: human skeletal muscle cells, IFN-b-induced MHC-I HiBiT luminescence, 24 h; series mostly up to 45.9 µM;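 note: luminescence of HiBiT knocked into endogenous HLA-B as interferon-induced MHC class I level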
How it was run: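 Immortalized human myoblasts (C25cl48) with HiBiT knocked into endogenous HLA-B*08:01 were stimulated with 4 ng/ml IFN-beta and treated with compounds (8-point, 1:5, top 46 uM final) for 24 h at 37 C; HiBiT lytic luminescence read.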

SMILES	Potency	activity change, negative = inhibition
CCN(CC)CCCN(c1ccccc1)C1Cc2ccccc2C1	inactive	–
CCN(CC)CC(=O)Nc1c(C)cccc1C	inactive	–
C[N+](C)(C)CCOC(=O)CCC(=O)OCC[N+](C)(C)C	inactive	–
CCO/C([O-])=N/c1c[n+](N2CCOCC2)no1	inactive	–
CCc1c(C)[nH]c2c1C(=O)C(CN1CCOCC1)CC2 (stereo not given)	inactive	–
Cc1nc2sccn2c(=O)c1CCN1CCC(=C(c2ccc(F)cc2)c2ccc(F)cc2)CC1	inactive	–
CCCN1C[C@H](CSC)C[C@@H]2c3cccc4[nH]cc(c34)C[C@H]21	inactive	–
CCn1ccnc1CC1COc2ccccc2O1 (stereo not given)	inactive	–
CC(C)COCC(CN(Cc1ccccc1)c1ccccc1)N1CCCC1 (stereo not given)	inactive	–
NC(=O)c1ncn([C@@H]2O[C@H](CO)[C@@H](O)[C@H]2O)c1O	inactive	–
COc1ccc([C@@H]2Sc3ccccc3N(CCN(C)C)C(=O)[C@@H]2OC(C)=O)cc1	inactive	–
CC(=O)[C@]1(O)Cc2c(O)c3c(c(O)c2[C@@H](O[C@H]2C[C@H](N)[C@H](O)[C@H](C)O2)C1)C(=O)c1ccccc1C3=O	5.28 µM (active)	–
C[C@]12CCC(=O)C=C1CC[C@@H]1[C@@H]2CC[C@@]2(C)[C@H]1CC[C@]2(O)C(=O)CO	inactive	–
CCN1CCc2nc(N)oc2CC1	inactive	–
CN/C(=C\[N+](=O)[O-])NCCSCc1ccc(CN(C)C)o1	inactive	–
COc1ccc(CCN(C)CCCC(C#N)(c2cc(OC)c(OC)c(OC)c2)C(C)C)cc1OC (stereo not given)	inactive	–
CNCCCN1c2ccccc2CCc2ccccc21	inactive	–
CNCCC(Oc1ccccc1OC)c1ccccc1 (stereo not given)	inactive	–

SMILES	Potency	activity change, negative = inhibition
O=C(CCNNC(=O)c1ccncc1)NCc1ccccc1	inactive	–
C[N+](C)(C)CCOC(N)=O	inactive	–
c1cnc(N2CCN(Cc3ccc4c(c3)OCO4)CC2)nc1	inactive	–
CN(C)CCCN1c2ccccc2Sc2ccccc21	inactive	–
O=C1CC2(CCCC2)CC(=O)N1CCCCN1CCN(c2ncccn2)CC1	inactive	–
C(=C\c1ccccc1)/CN1CCN(C(c2ccccc2)c2ccccc2)CC1	inactive	–
NC(Cc1ccc(Cl)cc1)C(=O)O (stereo not given)	–	1.91% [at 0.727 µM] (inactive)
NC(=O)c1cn(Cc2c(F)cccc2F)nn1	inactive	–
CCCN(CCC)C(=O)C(CCC(=O)O)NC(=O)c1ccccc1 (stereo not given)	inactive	–
CC(N=C(NC#N)Nc1ccncc1)C(C)(C)C (stereo not given)	inactive	–
CC(=O)OCC1=C(C(=O)O)N2C(=O)[C@@H](NC(=O)Cc3cccs3)[C@H]2SC1	inactive	–
CSc1ccc(C(=O)c2[nH]c(=O)[nH]c2C)cc1	inactive	–
COC(=O)[C@@H](N)Cc1ccc(O)c(O)c1	inactive	–
c1cc(CN2CCCCC2)cc(OCCCNc2nc3ccccc3s2)c1	inactive	–
Cc1cccc(C)c1NC(=O)C(C)N (stereo not given)	inactive	–
NCCCNCCSP(=O)(O)O	–	3.17% [at 9.18 µM] (inactive)
Cc1scc2c1N(C(=O)CN1CCN(C)CC1)c1ccccc1NC2=O	inactive	–
